# Measurements from PubChem BioAssay.
# Unmarked numbers belong to inactive results. How the calls were made is not given here.
# Biological target: Pantothenate synthetase (Mycobacterium tuberculosis (strain ATCC 25618 / H37Rv)) (UniProt P9WIL5)
# Experiment: Coupled enzyme confirmation of inhibitors against recombinant Mtb PanC (AID 375);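 further: 0% = full reaction with vehicle and 100% = no enzyme background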
# Settings: coupled enzyme assay; at 10 µM, stronger effect = higher value
# Pantothenate synthetase (Mycobacterium tuberculosis (strain ATCC 25618 / H37Rv)), sequence (P9WIL5 whole entry, looked up): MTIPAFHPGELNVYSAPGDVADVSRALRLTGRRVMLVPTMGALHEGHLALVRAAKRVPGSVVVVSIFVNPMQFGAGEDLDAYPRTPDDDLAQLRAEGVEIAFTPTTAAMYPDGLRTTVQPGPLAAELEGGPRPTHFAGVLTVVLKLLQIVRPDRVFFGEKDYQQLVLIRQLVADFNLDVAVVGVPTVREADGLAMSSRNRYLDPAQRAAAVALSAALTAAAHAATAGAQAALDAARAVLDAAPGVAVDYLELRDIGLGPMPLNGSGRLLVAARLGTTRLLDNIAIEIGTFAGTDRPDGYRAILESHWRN
row,SMILES,inhibition [%]
1,O=C(CSc1nnc(-c2ccncc2)o1)Oc1ccccc1,0
2,Cc1cc(C)c(OCC(=O)Nc2ccc3c(c2)OCO3)cc1C,2
3,O=C(Cn1cnc2c(nnn2-c2ccc(F)cc2)c1=O)N1CCCc2ccccc21,0
4,CC(=O)OCC(=O)[C@@]12OC3(CCCC3)O[C@@H]1C[C@H]1[C@@H]3CCC4=CC(=O)C=C[C@]4(C)[C@@]3(F)[C@@H](O)C[C@@]12C,1
5,Cc1cc2c(cc1C)-c1nnnn1C(C)(C)C2,4
6,N#CC1=C(N)Oc2n[nH]c(-c3cccs3)c2C1c1cccs1 (stereo not given),2
7,CCc1ccc2[nH]c(=O)c(C(c3nnnn3CC3CCCO3)N3CCCc4ccccc43)cc2c1 (stereo not given),0
8,Cn1c(=O)n(Cc2ccc(F)cc2)c(=O)c2c1nc1n2CCCN1Cc1ccccc1,0
9,C=CCn1c(=O)c2ccccc2n2c(SC(C)C(=O)Nc3nc(-c4ccccc4)cs3)nnc12 (stereo not given),4
10,Cc1c(/C(O)=C2/C(=O)C(=O)N(CCN3CCOCC3)C2c2cccs2)cnn1-c1ccccc1 (stereo not given),8
11,COC(=O)C1(C)NC(c2cccs2)C2C(=O)N(c3ccccc3F)C(=O)C21 (stereo not given),0
12,Cn1c(=O)oc2cc(S(=O)(=O)N3CCN(c4ccccn4)CC3)ccc21,0
13,Cc1cc(C)cc(C(=O)N2CCC(C(N)=O)CC2)c1,0
14,Cc1cc(-c2ccc(F)cc2)nc2cc(C(N)=O)nn12,0
15,NC(N)=NC(N)=NCCc1ccccc1,4
16,Cc1nc2ccccc2cc1O,0
17,O=C(NC1CCCCC1)C1CC(O)CN1C(=O)OCc1ccccc1 (stereo not given),0
18,CCOC(=O)c1cc(-c2nnc(-c3ccc(Oc4ccccc4)cc3)o2)c(C)nc1C,0
19,Fc1ccc(C(c2ccc(F)cc2)N2CCN(C/C=C/c3ccccc3)CC2)cc1,0
20,CCOc1cc2[nH]c(=O)n(CCCCC(=O)N3CCCCCC3)c(=O)c2cc1OCC,2

row,SMILES,inhibition [%]
1,COc1ccc(N2CCN(CCNC(=O)CCS(=O)(=O)c3cccc4nsnc34)CC2)cc1,0
2,CCN1CCN(C(=O)C2CCN(C(=O)c3cc4sccc4n3CC)CC2)CC1,14
3,Cc1ccc(N2CCN(C(=O)c3ccccc3)CC2)c(C)c1,1
4,COc1cccc(C2C(C(=O)c3cccs3)=C(O)C(=O)N2CCCn2ccnc2)c1OC (stereo not given),0
5,O=C(NCCCN1CCN(Cc2ccccc2)CC1)C1CCN(c2nnc(-n3cccc3)s2)CC1,0
6,CCOC(=O)Cc1csc(NC(=O)CSc2nnc(C)n2C)n1,0
7,CN(c1ccccc1)C(c1ccc(F)cc1)c1nnnn1CC1CCCO1 (stereo not given),0
8,NC(=O)C(Cc1ccccc1)NS(=O)(=O)c1ccc(N2CCCC2=O)cc1 (stereo not given),0
9,COc1cccc(CNC(=O)C2CCN(C(=O)N(C)C)CC2)c1,2
10,FC(F)(F)c1cc(-c2ccccc2)nc(N2CCCCC2)n1,2
11,CCOC(=O)c1cnn(-c2sc(C(=O)OCC)c(C)c2C(=O)OCC)c1N,0
12,COc1ccc(-c2coc3cc(O)cc(O)c3c2=O)cc1,5
13,COCC(C)NC(=O)CCS(=O)(=O)c1nc(-c2ccc(OC)cc2)cc(C(F)(F)F)n1 (stereo not given),0
14,COc1cc2c(cc1NC(=O)CN1CCN(S(=O)(=O)c3ccc(F)cc3)CC1)oc1ccccc12,0
15,Nc1ncnc2nc(Sc3ccc(Cl)cc3)[nH]c12,0
16,CCOc1ccccc1-c1nc(-c2ccc(C)nc2OC)no1,3
17,COc1ccc(-c2noc(CCCC(=O)O)n2)cc1,8
18,COc1ccc(C2=NOC(C(=O)NCCCN3CCOCC3)C2)cc1 (stereo not given),5
19,O=S(=O)(c1cccc(S(=O)(=O)N2CCC(N3CCCCC3)CC2)c1)N1CCOCC1,0
20,CCOC(=O)C1=C(C)NC(C)=C(C(=O)OCC)C1c1cc(N)ccc1OC(F)F,0
